In PubChem BioAssay (NCATS):
Activity calls are given as the source filed them. Calls follow the shape of the dose curve; as a rule, active = well fitted curve in the direction sought with a large enough effect; inconclusive = small, poorly fitted or top-dose-only effect, or effect the other way, or another doubt; inactive = no such curve, though single readings can be large or run the other way.

Assay: Inducers of the Endoplasmic Reticulum Stress Response (ERSR) in human glioma: Validation (AID 504836); also: 0% is about no effect
Conditions: human glioma cells, ER stress response reporter; series mostly up to 38.3 µM; activation: at the top concentration
Text: Primary protein unfolding takes place for many diseases, including diabetes and hypoxia, , and triggers a reaction in the cells called ER stress response (ERSR). ). ERSR is designed as a repair mechanism, but ultimately leads to cell death via apoptosis if conditions triggering protein unfolding persist (1). The molecular clue to ERSR activation is the enhancement of the expression of key molecular chaperones, including the glucose regulated protein (GRP) 78. GRP78 is the main sensor for protein folding and the main actuator of the ERSR.
In a collaboration between the Southern Research Institute and the NIH Chemical Genomics Center, a cell based screen was developed that reliably uses GRP78 as a sensor to identify small molecules as inducers of ERSR. In resting conditions, GRP78 binds proteins and acts as a natural repressor. Once unfolded proteins are present in the ER, GRP78 releases some of the repressors and binds to the unfolded proteins. The release of the repressors executes the ERSR program. Using a human glioma cell line in a miniaturized, luminescent format, a high-throughput screen was developed to identify actuators of the ERSR.
(1) Soboloff, J. and S. A. Berger (2002). "Sustained ER Ca2+ depletion suppresses protein synthesis and induces activation-enhanced cell death in mast cells." J Biol Chem 277(16): 13812-20.
NIH Chemical Genomics Center [NCGC]
NIH Molecular Libraries Probe Centers Network [MLPCN]
Assay Submitter (PI): Maurizio Grimaldi, Southern Research Institute
Stable transfected human glioma cell line, U87-MG, are dispensed at density 1000 cells/well into Greiner white solid bottom 1536-well assay plates. Compounds are transferred via Kalypsys pin tool equipped with 1536-pin array (10nl slotted pins, V&P Scientific, San Diego, CA). The assay plates will be incubated for 16 hours and developed by adding appropriate quantities of the Promega Bright Glo reagent. The plates will be incubated at room temperature for 10 minutes prior to being transferred into a ViewLux high-throughput CCD imager (PerkinElmer), wherein end-point measurements of luminescence are acquired.

Row | SMILES | activation
1 | NC(N)=N/N=C/c1c(Cl)cccc1Cl | 0.535% (inactive)
2 | NS(=O)(=O)c1cc2c(cc1Cl)NC(C1CC3C=CC1C3)NS2(=O)=O (stereo not given) | -0.421% (inactive)
3 | COC(=O)[C@@H](N)Cc1ccc(O)c(O)c1 | -1.29% (inactive)
4 | O=C(CCNNC(=O)c1ccncc1)NCc1ccccc1 | -4.94% (inactive)
5 | COCCc1ccc(OCC(O)CNC(C)C)cc1 (stereo not given) | -1.37% (inactive)
6 | Oc1ccc(/C=C/c2cc(O)cc(O)c2)cc1 | -11.8% (inactive)
7 | COc1nc(C)nc(Cl)c1NC1=NCCN1 | -0.743% (inactive)
8 | C[C@]12CCC(=O)C=C1CC[C@@H]1[C@@H]2C(=O)C[C@@]2(C)[C@H]1CC[C@]2(O)C(=O)CO | -3.79% (inactive)
9 | Clc1ccccc1C(c1ccccc1)(c1ccccc1)n1ccnc1 | -3.54% (inactive)
10 | COc1ccc(C(=O)N2CCCC2=O)cc1 | -0.057% (inactive)
11 | CCN(CC)CCCN(c1ccccc1)C1Cc2ccccc2C1 | -4.2% (inactive)
12 | Cc1cc(C)c(/C=C2\C(=O)Nc3ccccc32)[nH]1 | 0.328% (inactive)
13 | CN(C)CC[C@@H](c1ccc(Cl)cc1)c1ccccn1 | -1.1% (inactive)
14 | OC(CN1CCC(Cc2ccc(F)cc2)CC1)c1ccc(Cl)cc1 (stereo not given) | -4.44% (inactive)
15 | NC(N)=NC(=O)c1nc(Cl)c(N)nc1N | 1% (inactive)
16 | CCOC(=O)Nc1ccc(NCc2ccc(F)cc2)nc1N | -5.1% (inactive)
17 | C=CCc1ccccc1OCC(O)CNC(C)C (stereo not given) | -1.18% (inactive)
18 | O=C(Nc1ccc([N+](=O)[O-])cc1Cl)c1cc(Cl)ccc1O | -10.8% (inactive)
19 | NCCc1ccc(O)c(O)c1 | -1.5% (inactive)
20 | CCCCC1C(=O)N(c2ccccc2)N(c2ccccc2)C1=O | -1.28% (inactive)

Row | SMILES | activation
21 | O=C(O)CN(CCOCCOCCN(CC(=O)O)CC(=O)O)CC(=O)O | -4.55% (inactive)
22 | Nc1c2c(nc3ccccc13)CCCC2 | -3.14% (inactive)
23 | COC(=O)C1=C(C)NC(C)=C(C(=O)OC(C)(C)CN(C)CCC(c2ccccc2)c2ccccc2)C1c1cccc([N+](=O)[O-])c1 (stereo not given) | -3.35% (inactive)
24 | Cn1cnc2c1c(=O)[nH]c(=O)n2C | -4.56% (inactive)
25 | CCN(CC)CCCC(C)Nc1c2ccc(Cl)cc2nc2ccc(OC)cc12 (stereo not given) | 4.86% (inactive)
26 | CCc1cccc(N(C)C(N)=Nc2cccc3ccccc23)c1 | -4.82% (inactive)
27 | CN(C)CCC(c1ccccc1)c1ccccn1 (stereo not given) | -2.94% (inactive)
28 | O=C(O)c1cccnc1Nc1cccc(C(F)(F)F)c1 | 2.36% (inactive)
29 | Oc1ccc(O)cc1 | 3.38% (inactive)
30 | Nc1ccn([C@H]2CC[C@@H](CO)O2)c(=O)n1 | -1.79% (inactive)
31 | COC(=O)C1=C(C)NC(C)=C(C(=O)OC)C1c1ccccc1[N+](=O)[O-] | -4.43% (inactive)
32 | C[C@]12CC[C@@H]3c4ccc(O)cc4CC[C@H]3[C@@H]1CCC2=O | 3.36% (inactive)
33 | CC1=C(C)C(=O)C(CCCCC#CCCCC#CCO)=C(C)C1=O | 0.948% (inactive)
34 | Cc1[nH]c(=O)c(C#N)cc1-c1ccc2nccn2c1 | -3.49% (inactive)
35 | Nc1c2c(nc3ccccc13)CCCC2O (stereo not given) | -3.06% (inactive)
36 | COc1cc2c(cc1OC)-c1cc(=Nc3c(C)cc(C)cc3C)n(C)c(=O)n1CC2 | -1.9% (inactive)
37 | CN1Cc2c(N)cccc2C(c2ccccc2)C1 (stereo not given) | -6.09% (inactive)
38 | COc1ccc(CCN(C)CCCC(C#N)(c2cc(OC)c(OC)c(OC)c2)C(C)C)cc1OC (stereo not given) | -2.42% (inactive)
39 | CCN(CC)CC(=O)Nc1c(C)cccc1C | -0.804% (inactive)
40 | CCN(CC)CCOCCOC(=O)C1(c2ccccc2)CCCC1 | -3.67% (inactive)
